Structures are written as SMILES. The panel holds about 83,000 compounds, 20% with a hit somewhere; the sample as a whole holds those more often.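 How to read the values: 0–100, growth inhibition (40 = 60% inhibited); 0, no net growth; -100 to 0, cell death (-40 = 40% of starting cells died; -100 = all dead).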 A number with no mark means an inactive call. Active and inactive are the calls of the source. The calls were made as follows: active = growth percent below 10; inactive = the rest.

Assay in all cases: NCI-60 one-dose screen, 48 h (100 = growth as untreated, 0 = no growth, -100 = all killed)
What all share (conditions): 10 µM unless noted

The test system of test [1] is NCI-H23 lung.
Test [2] has as its system NCI-H322M lung.
For test [3], the system named is HOP-62 NSCLC.
For test [4], the system named is NCI-H460 lung.
In test [5] the test system is HOP-92 NSCLC.
In test [6] the test system is NCI-H522 lung.
Test [7] concerns A549/ATCC NSCLC.
Test [8] has as its system 786-0 renal.
The test system of test [9] is COLO 205 colon.
Test [10] concerns DU-145 prostate.
Test [11] relates to K-562 leukemia.
For test [12], the system named is MALME-3M melanoma.
Test [13] has as its system MDA-MB-231 breast.
In test [14] the test system is RXF 393 renal.
Test [15] deals with SF-268 CNS.
In test [16] the test system is SF-295 CNS.
Test [17] deals with SF-539 CNS.
Test [18] concerns UACC-257 melanoma.
Test [19] has as its system M14 melanoma.

`COc1ccc(NC(=O)c2ccoc2COc2ccccc2)cc1`: the growth was 95.7% in [1]; 101% in test [2]; 100% in test [3]; 106% in test [4]; 88.8% in test [5]; 90.2% in test [6]. Further, the growth was 102% in test [7]; 96.9% in [8]; 110% in [9]; 106% in test [10]; 55% in test [11]; 99.7% in test [12]. The growth was 95.7% in test [13]; 93.9% in [14]; 97.5% in test [15]; 98.3% in [16]; 96% in test [17]; 99.7% in [18]. Besides, in test [19], the growth is 92.1%.

In the case of `Cc1cc(C)c(NC(=O)c2sc3nc4c(cc3c2N)CCCC4)c(C)c1`, the growth was 59.8% in test [1]; 88.7% in [2]; 24.1% in test [3]; 28.8% in [4]; 52.3% in test [5]; 4.49% (active) in test [6]. The growth is 50.1% in [7]; 47.3% in test [8]; 42.6% in [9]; 70.3% in test [10]; 12.4% in [11]; 44.7% in test [12]. In addition, the growth in test [13] was 71.8%; in test [14], 57.9%; in [15], 48.8%; in test [16], 29.2%; in [17], 26.9%; in test [19], 24.5%.

For `Cc1cc(N2CCOCC2)nc(N(CCCNc2ccnc3cc(Cl)ccc23)Cc2ccco2)n1`, the growth is 35.3% in test [1]; 28.7% in [2]; 12.9% in [3]; 18.8% in [4]; 34% in [5]; 40.2% in test [6]. Besides, the growth was 18.9% in [7]; 42.1% in test [8]; 3.4% (active) in test [9]; 52.6% in [10]; 4.98% (active) in test [11]; 53.6% in [12]. The growth in test [13] was 19.6%; in test [14], 21.2%; in test [15], 50.7%; in [16], 16.6%; in test [17], -2.57% (active); in test [18], 85%. The growth in test [19] was -3.48% (active).

On to `Nc1nc2c3ccncc3cc(-c3cccc(Cl)c3)c2c2cnccc12`, for which the growth in test [1] was 66.8%; in [3], 44.1%; in test [4] it was 12.9%; in test [5], 50.3%; in test [6], 48.4%; in test [7], 28.3%. The growth in test [8] is 21.3%; in test [9], 20.9%; in test [10], 40.5%; in test [11], 17.1%; in test [12] it was 57%; in [13], 52.8%. Also, the growth in test [14] is 10.4%; in [15], 49.5%; in test [16], 31.4%; in test [17], 30.1%; in [18], 59%; in [19] it was 45.7%.

Consider `COc1ccc(-c2nc3ncccn3c2-c2nc3ccc(Br)cc3[nH]2)cc1`, for which the growth was 98.4% in test [1]; 94.3% in test [2]; 99.3% in test [3]; 90.1% in test [4]; 77.1% in test [5]; 69.7% in test [6]. For the same compound, the growth was 84.9% in test [7]; 98.1% in [8]; 104% in test [9]; 94.1% in [10]; 63.5% in test [11]; 81.3% in [12]. In addition, the growth was 72.9% in [13]; 74.1% in test [14]; 99.6% in [15]; 82.8% in test [17]; 92.6% in [18]; 90.5% in [19].

As to `C#CCN=C[C@]12CC[C@@H](C(=C)C)[C@@H]1[C@H]1CC[C@@H]3[C@@]4(C)CCC(=O)C(C)(C)[C@@H]4CC[C@@]3(C)[C@]1(C)CC2`, the growth in [1] was 50.5%; in test [2], 103%; in test [3] it was 88.8%; in test [5], 65.4%; in test [6], 51%; in test [7] it was 46.1%. Further, the growth in test [8] was 74.9%; in test [9], 65.8%; in test [10] it was 67.9%; in [11], 28.1%; in [12] it was 81.8%; in test [13] it was 83.8%. The growth is 80.3% in test [14]; 71.3% in test [15]; 68.5% in test [16]; 80.2% in test [17]; 55.6% in test [18]; 63.1% in test [19].

For the origin of these results see PubChem BioAssay (NCI).
